Records with an inconclusive call do not appear. Unmarked numbers belong to inactive results. Calls of active or inactive are those of the source. Calls follow the shape of the dose curve; as a rule, active = well fitted inhibition curve with a large enough effect in the repeat runs; inconclusive = weak or mixed curves; inactive = no such curve, though single readings can be large or run the other way.
% is scaled to controls: 0 for no effect and ±100 for the full control effect; potency is read from the fitted curve at half-maximal effect.

For this test, the target named is Cytochrome P450 2C9 (Homo sapiens) (UniProt P11712). The experiment in a line: Cytochrome P450 Family 2 Subfamily C Member 9 (CYP2C9) small molecule antagonists: luciferase reporter qHTS assay (AID 1671198). Also: nearly all actives have a fitted effect of over 50% in size. The following applies: P450-Glo CYP2C9 enzyme assay, luciferin luminescence; series mostly up to 115 µM; activity change, negative = inhibition: at the top concentration. The text has this: U.S. Tox21 Program National Center for Advancing Translational Sciences [NCATS] U.S. Environmental Protection Agency [EPA] National Institutes of Environmental Health Sciences [NIEHS] National Toxicology Program [NTP] U.S. Food and Drug Administration [FDA] Tox21 Assay Overview: Cytochrome P450 (CYP) enzymes are membrane-bound hemeproteins that play a key role in metabolism of drugs and xenobiotics. Evaluation of the effect of chemicals on CYP isozymes is useful to minimize the adverse drug reactions and toxicities in drug development process. Tox21 chemicals were tested for their effect on CYP enzyme activities by using P450-Glo (TM) screening systems (Promega Corporation, Madison, WI). These systems provide a luminescent method containing proluciferin substrates and are converted to luciferin products by CYP isozymes. The luciferin products formed are detected with a luciferin detection reagent, and the amount of light produced is proportional to CYP activity. P450-Glo (TM) CYP2C9 screening system (Catalog. No. V9790) was used to detect the compounds that interfere in CYP2C9 activity.
Cytochrome P450 2C9 (Homo sapiens), sequence (P11712 whole entry, looked up): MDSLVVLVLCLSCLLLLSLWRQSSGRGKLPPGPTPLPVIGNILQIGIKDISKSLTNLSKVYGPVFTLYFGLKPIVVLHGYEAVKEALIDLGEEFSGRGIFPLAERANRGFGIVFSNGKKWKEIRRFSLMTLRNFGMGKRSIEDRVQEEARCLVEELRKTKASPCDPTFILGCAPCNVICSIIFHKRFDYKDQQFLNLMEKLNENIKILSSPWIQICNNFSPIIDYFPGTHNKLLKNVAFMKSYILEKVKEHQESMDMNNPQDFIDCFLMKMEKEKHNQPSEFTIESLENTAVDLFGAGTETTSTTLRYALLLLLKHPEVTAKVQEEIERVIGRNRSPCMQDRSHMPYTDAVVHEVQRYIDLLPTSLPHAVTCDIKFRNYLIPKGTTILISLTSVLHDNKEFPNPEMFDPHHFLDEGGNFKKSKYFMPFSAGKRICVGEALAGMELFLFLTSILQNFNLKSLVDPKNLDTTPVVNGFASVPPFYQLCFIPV
Tox21 Assay Protocol Summary: Two ul of enzyme-substrate mix was dispensed into medium binding white/solid 1536-well plates (Greiner Bio-One North America Inc., Monroe, NC) using a BioRaptr Flying Reagent Dispenser (FRD, Beckman Coulter, Brea, CA). […] The assay plates were incubated at room temperature for 10 min. Then 2 ul of NADPH regeneration solution was added to each well of the assay plates using an FRD and incubated at 37C for 1 h. The reaction was stopped by adding 4 ul of detection reagent using an FRD and after 20 min incubation at room temperature the luminescence signal was measured using a ViewLux plate reader (Perkin Elmer, Shelton, CT). Data were expressed as relative luminescence units.
Take `COC(=O)c1nc(Cl)c(Cl)nc1N`: the “activity change, negative = inhibition” value was -11% [at 53 µM]. On to `CC(=O)NC1(c2cccc(F)c2)CCN(CC[C@@]2(c3ccc(Cl)c(Cl)c3)CN(c3ccccc3)C(=O)CO2)CC1`, for which the Potency is 8.96 µM (active). Consider `NC1[C@H]2CN(c3nc4c(cc3F)c(=O)c(C(=O)O)cn4-c3ccc(F)cc3F)C[C@@H]12` (stereo not given in full), for which the “activity change, negative = inhibition” value is -5.22% [at 53 µM]. As for `CCC(C)COC(C)=O` (stereo not given), the “activity change, negative = inhibition” value is -16.5%. Still for that read-out and setting: with `CC(CCC(=O)O)C(=O)O` (stereo not given) the figure was -4.79%; with `CC[N+](CC)(CCNC(=O)C(=O)NCC[N+](CC)(CC)Cc1ccccc1Cl)Cc1ccccc1Cl`, -8.33% [at 53 µM]; with `COc1cc(N)c(Cl)cc1C(=O)NC1CCN(CCCOc2ccc(F)cc2)CC1OC` (stereo not given), 9.17% [at 53 µM]. Consider `Clc1cc(Cl)nc(Cl)n1`, for which the “activity change, negative = inhibition” value was -19.3%. Regarding `COc1cc(C(=O)NCCCCCC(=O)O)cc(OC)c1OC`, the “activity change, negative = inhibition” value is -1.64% [at 53 µM].

Consider `O=C1NCCN1CCO`, for which the “activity change, negative = inhibition” value was 0.579%.

Consider `C1COC1`, for which the “activity change, negative = inhibition” value was 2.41%.

For `Cc1ccc(CO)cc1`, the “activity change, negative = inhibition” value was -9.15%. `N#[N+]c1ccc2c(S(=O)(=O)[O-])cccc2c1O`: the Potency is 39.9 µM (active). On to `O=C(O)c1ccc(OCCCOc2ccc(C(=O)O)cc2)cc1`, for which the “activity change, negative = inhibition” value was -15.2% [at 53 µM].

In the case of `C[C@]1(Cn2ccnn2)[C@H](C(=O)O)N2C(=O)C[C@H]2S1(=O)=O`, the “activity change, negative = inhibition” value is 21.5% [at 53 µM]. In the case of `O=C(CCc1ccc(O)cc1)c1c(O)cc(O)cc1O`, the Potency was 20.5 µM (active). Regarding `O=C(OC(=O)c1ccccc1)c1ccccc1`, the “activity change, negative = inhibition” value was 1.34%.

For the compound `Cc1ccc(C(C)(C)O)cc1`, the “activity change, negative = inhibition” value is -8.6%.

Consider `CN(C)CCC=C1c2ccccc2C=Cc2ccccc21`, for which the “activity change, negative = inhibition” value is 9.55% [at 53 µM].

`Cc1cc(C)cc(N)c1`: the Potency is 11.4 µM (active). With `CCOc1ccccc1O[C@H](c1ccccc1)[C@H]1CNCCO1`, the “activity change, negative = inhibition” value is -5.29% [at 53 µM]. On to `CC(C)=CC(=O)C=C(C)C`, for which the “activity change, negative = inhibition” value was -16.6%.

For the compound `C=C1C[C@@]23CC[C@H]4[C@@](C)(CCC[C@@]4(C)C(=O)O[C@@H]4O[C@H](CO)[C@@H](O)[C@H](O)[C@H]4O)[C@@H]2CC[C@]1(O[C@@H]1O[C@H](CO)[C@@H](O)[C@H](O[C@@H]2O[C@H](CO)[C@@H](O)[C@H](O)[C@H]2O)[C@H]1O[C@@H]1O[C@H](CO)[C@@H](O)[C@H](O)[C@H]1O)C3`, the “activity change, negative = inhibition” value is 7.68%. For the compound `CC(=O)c1cc2ccccc2s1`, the “activity change, negative = inhibition” value is 13.3% [at 53 µM].

With `CCCCCCC(C)(C)C(=O)O`, the Potency was 31.7 µM (active). For `O=C(CCCN1CC=C(n2c(=O)[nH]c3ccccc32)CC1)c1ccc(F)cc1`, the “activity change, negative = inhibition” value was -1.68% [at 53 µM].

For the compound `CC1=C(Br)C(=O)C(Br)=C/C1=C(/c1ccccc1S(=O)(=O)O)c1cc(Br)c(O)c(Br)c1C`, the Potency was 15.3 µM (active). With `CCOC(=O)c1ccc(O)c(O)c1`, the “activity change, negative = inhibition” value was 87.7% [at 53 µM].

As for `Cc1ccc(OC(=O)c2ccccc2O)cc1`, the Potency is 35.6 µM (active). For `O=C1c2ccccc2C(=O)N1CCc1noc(-c2ccc(CN3CCCCCC3)s2)n1`, the Potency is 20.6 µM (active). On to `CCCCN(CCN(CCCC)C(=O)N1CCOCC1)C(=O)N1CCOCC1`, for which the “activity change, negative = inhibition” value is 2.57% [at 53 µM]. Consider `Clc1ccc(Nc2nnc(Cc3ccncc3)c3ccccc23)cc1`, for which the Potency was 1.55 µM (active).

Take `Cc1[nH]cnc1CN1CCc2c(c3ccccc3n2C)C1=O`: the Potency was 2.19 µM (active). Take `CCC(=O)OC`: the “activity change, negative = inhibition” value was -0.159%. On the same count and under the same terms, with `CC1CC(C)C(=O)C1=O` (stereo not given) the figure was -19.7%.

With `CCCCCC#CC(=O)OC`, the Potency was 63.3 µM (active). For the compound `CCCCCCCCN`, the “activity change, negative = inhibition” value is 0.962%. As to `C/C=C(/C(=C/C)c1ccc(O)cc1)c1ccc(O)cc1`, the Potency was 17.4 µM (active). Turning to `CN(C)CCN1C(=O)c2ccccc2N(C)c2ccccc21`, the “activity change, negative = inhibition” value is 3.68% [at 53 µM].

On to `O=C(Cn1ccnc1[N+](=O)[O-])NCCO`, for which the “activity change, negative = inhibition” value was 1.05% [at 53 µM].
